Reference: PubChem BioAssay
For some assays here: Entries with a potency or affinity are not part of this list. The source made the active and inactive calls. Unless noted, the rule behind the calls is not given here.

Legend:
[1] = antimalarial activity against Dd2 strain (AID 2302;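 active = growth inhibition above 50% at the single 2 µM test dose, taken to imply half-maximal potency below 2 µM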;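 note: 0% = DMSO untreated growth and 100% = chloroquine plus artemisinin killed control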); settings: P. falciparum Dd2 in RBCs, LDH growth readout, 72 h; at 2 µM; active compounds read high
[2] = HepG2 cytotoxicity, primary screen, cytotoxicity control for P. falciparum antimalarial project, cell-based, ATP luminescence (AID 2303;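 active = inhibition above 50%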;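 note: 0% = DMSO wells and 100% = digitonin-killed cells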); settings: HepG2 viability, 24-48 h, at 10 µM, active compounds read high
[3] = target: L-lactate dehydrogenase (Plasmodium falciparum (isolate CDC / Honduras)) (UniProt Q27743); test: PfLDH activity inhibition – cell lysate, 3D7 strain, counter-screen for P. falciparum growth inhibition project (AID 2304);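 note: 0% = vehicle and 100% = reference inhibitor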; settings: P. falciparum 3D7 crude extract, LDH APAD/NBT absorbance; at 2 µM; active compounds read high
Chain of L-lactate dehydrogenase (Plasmodium falciparum (isolate CDC / Honduras)) (Q27743 whole entry, looked up): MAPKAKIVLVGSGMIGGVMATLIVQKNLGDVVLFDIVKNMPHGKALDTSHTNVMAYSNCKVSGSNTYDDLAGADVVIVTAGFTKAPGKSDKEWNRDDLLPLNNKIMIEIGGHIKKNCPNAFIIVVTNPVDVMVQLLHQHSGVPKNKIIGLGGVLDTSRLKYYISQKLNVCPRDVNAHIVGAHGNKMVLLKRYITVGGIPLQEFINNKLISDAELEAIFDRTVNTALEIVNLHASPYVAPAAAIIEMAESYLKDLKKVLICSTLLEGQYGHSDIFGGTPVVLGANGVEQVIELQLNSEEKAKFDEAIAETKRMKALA

[4] = inhibition of 3D7 malaria parasite growth – strain 3D7 (AID 2306);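 note: 0% = DMSO wells and 100% = chloroquine plus artemisinin control wells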; settings: P. falciparum 3D7 erythrocytic growth, LDH absorbance, 72 h; at 2 µM; active compounds read high
[5] = target: Calcium-dependent protein kinase 1 (Plasmodium falciparum (isolate 3D7)) (UniProt P62344); test: PfCDPK1 kinase inhibitors, biochemical, TCAMS library (AID 1159585; cut-off not given, nearly all actives have IC50 up to about 0.98 µM;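 note: inhibitors leave more ATP so luminescence rises with inhibition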); settings: recombinant PfCDPK1, Kinase-Glo ATP depletion luminescence
Chain of Calcium-dependent protein kinase 1 (Plasmodium falciparum (isolate 3D7)) (P62344 whole entry, looked up): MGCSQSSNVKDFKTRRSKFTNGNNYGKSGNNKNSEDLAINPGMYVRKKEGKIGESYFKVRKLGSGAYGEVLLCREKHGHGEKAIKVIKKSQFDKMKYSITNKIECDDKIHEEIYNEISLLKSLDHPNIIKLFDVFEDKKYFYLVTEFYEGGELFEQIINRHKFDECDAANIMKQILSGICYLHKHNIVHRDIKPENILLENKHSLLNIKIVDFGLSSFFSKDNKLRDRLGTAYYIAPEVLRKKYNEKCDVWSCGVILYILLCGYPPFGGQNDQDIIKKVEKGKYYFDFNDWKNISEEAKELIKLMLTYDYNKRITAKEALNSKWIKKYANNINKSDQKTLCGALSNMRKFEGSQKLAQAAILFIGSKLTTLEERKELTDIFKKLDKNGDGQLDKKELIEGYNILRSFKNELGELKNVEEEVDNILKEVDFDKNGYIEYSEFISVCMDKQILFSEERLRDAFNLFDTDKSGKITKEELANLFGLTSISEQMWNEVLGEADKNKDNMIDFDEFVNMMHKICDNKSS

[6] = target: Plasmodium falciparum protein kinase 6 (PK6, PF3D7_1337100) (UniProt Q8IDW1); test: PfPK6 kinase inhibitors, biochemical, TCAMS library (AID 1159586); settings: recombinant PfPK6, Kinase-Glo ATP depletion luminescence
Chain of Plasmodium falciparum protein kinase 6 (PK6, PF3D7_1337100) (Q8IDW1 1-305): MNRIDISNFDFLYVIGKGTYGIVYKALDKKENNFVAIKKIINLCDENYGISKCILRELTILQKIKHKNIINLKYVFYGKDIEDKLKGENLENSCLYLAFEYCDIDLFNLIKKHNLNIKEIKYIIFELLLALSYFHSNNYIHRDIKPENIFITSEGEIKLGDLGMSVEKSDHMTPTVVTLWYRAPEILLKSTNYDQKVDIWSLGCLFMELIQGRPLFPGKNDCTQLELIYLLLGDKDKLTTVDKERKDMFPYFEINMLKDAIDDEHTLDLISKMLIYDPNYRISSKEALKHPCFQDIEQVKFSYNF

[7] = target: Protein kinase 7 (PK7), Plasmodium falciparum 3D7 (PF3D7_0213400) (UniProt Q7YTF7); test: inhibition of Plasmodium PK7 catalytic activity – biochemical, TCAMS antimalarial set, Kinase-Glo luminescence (AID 1159587); settings: recombinant PfPK7, Kinase-Glo ATP depletion luminescence
Chain of Protein kinase 7 (PK7), Plasmodium falciparum 3D7 (PF3D7_0213400) (Q7YTF7 1-343): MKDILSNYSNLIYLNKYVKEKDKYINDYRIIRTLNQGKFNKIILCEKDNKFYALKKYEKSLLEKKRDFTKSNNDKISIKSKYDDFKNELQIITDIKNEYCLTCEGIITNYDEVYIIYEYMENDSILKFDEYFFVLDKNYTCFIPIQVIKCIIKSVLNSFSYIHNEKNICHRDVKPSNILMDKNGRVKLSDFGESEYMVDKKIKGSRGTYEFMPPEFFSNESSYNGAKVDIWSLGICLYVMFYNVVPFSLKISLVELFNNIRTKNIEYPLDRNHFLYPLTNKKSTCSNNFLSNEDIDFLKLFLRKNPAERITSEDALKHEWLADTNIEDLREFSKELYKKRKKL

[8] = target: Calcium-dependent protein kinase 4 (Plasmodium falciparum (isolate 3D7)) (UniProt Q8IBS5); test: PfCDPK4 kinase inhibitors, biochemical, TCAMS library (AID 1159588; cut-off not given, nearly all actives have IC50 up to about 0.91 µM); settings: recombinant PfCDPK4, Kinase-Glo ATP depletion luminescence
Chain of Calcium-dependent protein kinase 4 (Plasmodium falciparum (isolate 3D7)) (Q8IBS5 whole entry, looked up): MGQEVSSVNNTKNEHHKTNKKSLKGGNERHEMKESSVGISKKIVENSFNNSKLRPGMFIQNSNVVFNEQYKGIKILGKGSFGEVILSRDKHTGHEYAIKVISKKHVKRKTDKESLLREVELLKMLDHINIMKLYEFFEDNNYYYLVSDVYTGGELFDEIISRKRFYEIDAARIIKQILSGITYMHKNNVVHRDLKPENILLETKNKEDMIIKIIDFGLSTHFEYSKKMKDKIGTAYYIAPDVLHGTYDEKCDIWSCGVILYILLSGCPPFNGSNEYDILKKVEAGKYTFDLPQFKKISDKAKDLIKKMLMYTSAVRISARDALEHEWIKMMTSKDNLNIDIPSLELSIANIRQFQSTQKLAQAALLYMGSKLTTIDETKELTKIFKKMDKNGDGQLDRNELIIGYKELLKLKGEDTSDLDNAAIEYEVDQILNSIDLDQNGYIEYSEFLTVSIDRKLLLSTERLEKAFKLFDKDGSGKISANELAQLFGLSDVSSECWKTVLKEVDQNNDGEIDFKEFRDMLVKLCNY

O=C(Nc1ccc(F)cc1F)NC1CCN(CCCCCNC(=O)[C@@H]2C[C@H]2c2ccc(Cl)c(Cl)c2)CC1
active: growth inhibition [4] 100%
inactive: growth inhibition [1] 32% | inhibition [2] 41% | inhibition [3] 1% | outcome [5] | outcome [6] | outcome [7] | outcome [8]

CC(=O)Nc1nc(C(=O)Nc2ccc(-c3ccc(-c4nc5c(C)cccc5[nH]4)cc3)cc2)cs1
active: growth inhibition [1] 53% | growth inhibition [4] 101%
inactive: inhibition [2] 42% | inhibition [3] -1% | outcome [5] | outcome [6] | outcome [7] | outcome [8]

COc1cc2nc(-c3ccccc3)nc(N3CCN(CC(=O)N4CCCC4)CC3)c2cc1OC
inactive: inhibition [2] 7% | inhibition [3] -1% | outcome [5] | outcome [6] | outcome [7] | outcome [8]
active: growth inhibition [1] 70% | growth inhibition [4] 84%

COc1ccc(C(=O)Nc2cc(Br)c3c(c2)CNCC3)cc1Br
inactive: growth inhibition [1] 8% | inhibition [2] 25% | inhibition [3] 7% | outcome [5] | outcome [6] | outcome [7] | outcome [8]
active: growth inhibition [4] 97%

COc1ccc(CNC2CCN(C)CC2)cc1-c1ccc(S(=O)(=O)NC2CCC2)s1
active: growth inhibition [1] 94% | growth inhibition [4] 100%
inactive: inhibition [2] 32% | inhibition [3] 5% | outcome [5] | outcome [6] | outcome [7] | outcome [8]

Cc1cccc2[nH]c(-c3cccc(-c4cccc(NC(=O)c5ccc(=O)[nH]n5)c4)c3)nc12
inactive: growth inhibition [1] 32% | inhibition [2] 10% | inhibition [3] -1% | outcome [5] | outcome [6] | outcome [7] | outcome [8]
active: growth inhibition [4] 101%

O=C(C1CC1)N1c2ccccc2CCc2ccccc21
active: growth inhibition [1] 57% | growth inhibition [4] 98%
inactive: inhibition [2] 40% | inhibition [3] 1% | outcome [5] | outcome [6] | outcome [7] | outcome [8]

CCc1ccc(N2C(N)=NC(N)=NC2(C)C)cc1
active: inhibition [2] 51% | growth inhibition [4] 94%
inactive: growth inhibition [1] -1% | inhibition [3] -2% | outcome [5] | outcome [6] | outcome [7] | outcome [8]

COc1ccc(CN2CCC(NCc3cccc(-n4ccnc4)c3)CC2)cc1
active: growth inhibition [1] 93% | growth inhibition [4] 100%
inactive: inhibition [2] 10% | inhibition [3] -5% | outcome [5] | outcome [6] | outcome [7] | outcome [8]

O=C(Nc1ccc(OC2CCN(Cc3ccc(F)cc3)CC2)c(Cl)c1)c1ccoc1
active: growth inhibition [1] 90% | growth inhibition [4] 89%
inactive: inhibition [2] -2% | inhibition [3] 2% | outcome [5] | outcome [6] | outcome [7] | outcome [8]

CNS(=O)(=O)CCNCc1ccc(-c2ccc3ncnc(Nc4ccc(OCc5ccccc5)cc4)c3c2)o1
active: growth inhibition [4] 101%
inactive: growth inhibition [1] 26% | inhibition [2] 19% | inhibition [3] -3% | outcome [5] | outcome [6] | outcome [7] | outcome [8]

CNC(=S)NN=C(C)c1ccccn1
inactive: inhibition [3] -4% | outcome [5] | outcome [6] | outcome [7] | outcome [8]
active: growth inhibition [1] 99% | inhibition [2] 64% | growth inhibition [4] 98%

CN1CCN(CCCN(Cc2ccc(-c3cccc(CNCc4ccc5c(c4)OCO5)c3)cc2)C(=O)Nc2ccccc2)CC1
inactive: inhibition [3] -7% | outcome [5] | outcome [6] | outcome [7] | outcome [8]
active: growth inhibition [1] 87% | inhibition [2] 51% | growth inhibition [4] 101%

C=C[C@H]1CN(CCCCCCC)CC[C@H]1C[C@@H](Cc1ccnc2ccc(OC)cc12)OC(=O)[C@](OC)(c1ccccc1)C(F)(F)F
active: growth inhibition [1] 96% | growth inhibition [4] 96%
inactive: inhibition [2] 12% | inhibition [3] 7% | outcome [5] | outcome [6] | outcome [7] | outcome [8]

CCN(CC)CCN(Cc1ccc(-c2ccc(C(F)(F)F)cc2)cc1)C(=O)Cn1c(CCc2cccc(F)c2F)nc(=O)c2cc(F)ccc21
active: growth inhibition [4] 98%
inactive: growth inhibition [1] 45% | inhibition [2] 15% | inhibition [3] 0% | outcome [5] | outcome [6] | outcome [7] | outcome [8]

Cc1cc(NN=Cc2ccccc2Cl)c2ccccc2n1
active: growth inhibition [4] 102%
inactive: growth inhibition [1] 30% | inhibition [2] -3% | inhibition [3] 2% | outcome [5] | outcome [6] | outcome [7] | outcome [8]

Cc1ccc(N/C(N)=N/c2ncccc2OCc2c(F)cccc2Cl)cc1
inactive: inhibition [3] -2% | outcome [5] | outcome [6] | outcome [7] | outcome [8]
active: growth inhibition [1] 54% | inhibition [2] 78% | growth inhibition [4] 86%

COC(=O)C(Cc1ccccc1)C(CSCc1ccc(OC)cc1)C(=O)N[C@@H](C(=O)OC(C)(C)C)c1ccc(C(C)(C)C)cc1 (stereo partly specified)
active: growth inhibition [4] 93%
inactive: growth inhibition [1] 44% | inhibition [2] -1% | inhibition [3] 2% | outcome [5] | outcome [6] | outcome [7] | outcome [8]

COc1ccc2nccc([C@@H](O)CN3CCC(NC(=O)c4ccc(Oc5ccccc5)cc4)CC3)c2c1
active: growth inhibition [4] 82%
inactive: growth inhibition [1] 13% | inhibition [2] 39% | inhibition [3] 2% | outcome [5] | outcome [6] | outcome [7] | outcome [8]

CCCCOc1ccc(-c2nc3ccccc3[nH]2)cc1
active: growth inhibition [1] 82% | growth inhibition [4] 86%
inactive: inhibition [2] 21% | inhibition [3] -1% | outcome [5] | outcome [6] | outcome [7] | outcome [8]

O=C(Cc1ccccc1)NC(CCN1CCC(O)(c2cccc(C(F)(F)F)c2)CC1)c1ccc(Cl)c(Cl)c1 (stereo unspecified)
active: growth inhibition [4] 96%
inactive: growth inhibition [1] 32% | inhibition [2] 25% | inhibition [3] 1% | outcome [5] | outcome [6] | outcome [7] | outcome [8]

Brc1cc(Br)c2c(c1)C(NCCCNc1nc3ncccc3[nH]1)CCN2 (stereo unspecified)
active: growth inhibition [1] 83% | growth inhibition [4] 99%
inactive: inhibition [2] 5% | inhibition [3] 1% | outcome [5] | outcome [6] | outcome [7] | outcome [8]

COc1ccc2nccc([C@@H](O)CN3CC[C@H](NCc4ccc5c(n4)NC(=O)CS5)[C@H](F)C3)c2c1
active: growth inhibition [1] 88% | growth inhibition [4] 89%
inactive: inhibition [2] 5% | inhibition [3] 0% | outcome [5] | outcome [6] | outcome [7] | outcome [8]

Cc1cc(Nc2cc(Cl)cc(Cl)c2)nc(N)n1
inactive: growth inhibition [1] 28% | inhibition [2] -12% | inhibition [3] 3% | outcome [5] | outcome [6] | outcome [7] | outcome [8]
active: growth inhibition [4] 94%

CC(C)CC(=O)N(Cc1ccc(-c2ccc(CNC3Cc4ccccc4C3)cc2)cc1)C1CCNCC1
active: growth inhibition [1] 65% | growth inhibition [4] 85%
inactive: inhibition [2] 20% | inhibition [3] -5% | outcome [5] | outcome [6] | outcome [7] | outcome [8]

O=C(Nc1cccc(CN2CCCN(Cc3ccc(O)cc3)CC2)c1)c1cccc(C(F)(F)F)c1
inactive: inhibition [2] 9% | inhibition [3] 3% | outcome [5] | outcome [6] | outcome [7] | outcome [8]
active: growth inhibition [1] 71% | growth inhibition [4] 101%

Cc1ccc2nc(/C=C/c3cccc4cc[nH]c34)[nH]c2c1
inactive: inhibition [2] 9% | inhibition [3] -3% | outcome [5] | outcome [6] | outcome [7] | outcome [8]
active: growth inhibition [1] 92% | growth inhibition [4] 100%

Cc1cc(NN=Cc2ccccc2[N+](=O)[O-])c2ccc(F)cc2n1
inactive: inhibition [2] 32% | inhibition [3] -4% | outcome [5] | outcome [6] | outcome [7] | outcome [8]
active: growth inhibition [1] 100% | growth inhibition [4] 101%

Clc1cccc(CNc2nc(NCCc3cnc[nH]3)nc(NC3CCCCC3)n2)c1
inactive: growth inhibition [1] 0% | inhibition [2] 17% | inhibition [3] 5% | outcome [5] | outcome [6] | outcome [7] | outcome [8]
active: growth inhibition [4] 98%

O=C(Nc1cccc(CN2CCN(Cc3ccc(O)cc3)CC2)c1)c1ccc(-c2ccccc2)cc1
inactive: inhibition [2] 40% | inhibition [3] 1% | outcome [5] | outcome [6] | outcome [7] | outcome [8]
active: growth inhibition [1] 67% | growth inhibition [4] 101%

CN(Cc1ccc(NC(=O)NC2CCN(C(=O)/C=C/c3ccc(Cl)c(Cl)c3)CC2)cc1)C1CCOCC1
active: growth inhibition [4] 96%
inactive: growth inhibition [1] 14% | inhibition [2] 9% | inhibition [3] 5% | outcome [5] | outcome [6] | outcome [7] | outcome [8]

CC(=O)N1N=C(c2ccccc2)Sc2c1nc(-c1ccc(Cl)cc1)n2C(C)=O
inactive: growth inhibition [1] 18% | inhibition [2] -1% | inhibition [3] 0% | outcome [5] | outcome [6] | outcome [7] | outcome [8]
active: growth inhibition [4] 94%

Cc1[nH]c2ccccc2c1C(=O)C(C)Sc1n[nH]c(-c2ccccc2Br)n1 (stereo unspecified)
inactive: inhibition [2] -7% | inhibition [3] -3% | outcome [5] | outcome [6] | outcome [7] | outcome [8]
active: growth inhibition [1] 100% | growth inhibition [4] 101%

COc1cc2c(cc1S(=O)(=O)c1ccc(OCc3ccc(Cl)cc3)cc1)CCN(Cc1ccc(NC(C)=O)s1)CC2
inactive: growth inhibition [1] -3% | inhibition [2] 3% | inhibition [3] -2% | outcome [5] | outcome [6] | outcome [7] | outcome [8]
active: growth inhibition [4] 89%

Cc1cc(NN=Cc2cccc(F)c2)c2cccc(C)c2n1
active: growth inhibition [1] 53% | growth inhibition [4] 100%
inactive: inhibition [2] 14% | inhibition [3] 5% | outcome [5] | outcome [6] | outcome [7] | outcome [8]

Cc1cccc2[nH]c(-c3cccc(-c4cccc(CN5CCCC5CN)c4)c3)nc12 (stereo unspecified)
active: growth inhibition [1] 72% | growth inhibition [4] 101%
inactive: inhibition [2] 15% | inhibition [3] 6% | outcome [5] | outcome [6] | outcome [7] | outcome [8]

Cc1cc(NC(=O)NCCN2CCC(NC(=O)c3ccc(C(F)(F)F)cc3)CC2)c2ccccc2n1
inactive: inhibition [2] 3% | inhibition [3] -3% | outcome [5] | outcome [6] | outcome [7] | outcome [8]
active: growth inhibition [1] 75% | growth inhibition [4] 98%
